# Assay results reported in PubChem BioAssay (NCI).
# Where “and” joins values, the source holds several entries; their conditions need not be identical. Equal entries are not always repeated. This is part of a sample that, as a whole, favours compounds with a hit. Of some 83,000 tested, about 20% had one in any assay.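 Percent growth is the endpoint: 0 to 100 indicates growth inhibition (40 means 60% inhibition), 0 means no net growth, and negative values indicate cell death.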 Values without a mark were called inactive. Calls of active or inactive are those of the source. How the source made its calls: active means growth percent below 10; inactive means the rest.
# Legend:
# Assay in all cases: NCI-60 one-dose screen, 48 h (100 = growth as untreated, 0 = no growth, -100 = all killed)
# Details in all cases: 10 µM unless noted
# MOLT-4 leukemia = tested on: MOLT-4 leukemia
# SR leukemia = tested on: SR leukemia
# RPMI-8226 leukemia = tested on: RPMI-8226 leukemia
# OVCAR-8 ovarian = tested on: OVCAR-8 ovarian
# OVCAR-5 ovarian = tested on: OVCAR-5 ovarian
# OVCAR-4 ovarian = tested on: OVCAR-4 ovarian
# SK-OV-3 ovarian = tested on: SK-OV-3 ovarian
# IGROV1 ovarian = tested on: IGROV1 ovarian
# OVCAR-3 ovarian = tested on: OVCAR-3 ovarian
# HS 578T breast = tested on: HS 578T breast
# NCI/ADR-RES ovarian = tested on: NCI/ADR-RES ovarian
# T-47D breast = tested on: T-47D breast
# BT-549 breast = tested on: BT-549 breast
# MDA-MB-435 melanoma = tested on: MDA-MB-435 melanoma
# SW-620 colon = tested on: SW-620 colon
# MCF7 breast = tested on: MCF7 breast
# HCT-116 colon = tested on: HCT-116 colon
# KM12 colon = tested on: KM12 colon
# HCC-2998 colon = tested on: HCC-2998 colon
SMILES,growth (MOLT-4 leukemia),growth (SR leukemia),growth (RPMI-8226 leukemia),growth (OVCAR-8 ovarian),growth (OVCAR-5 ovarian),growth (OVCAR-4 ovarian),growth (SK-OV-3 ovarian),growth (IGROV1 ovarian),growth (OVCAR-3 ovarian),growth (HS 578T breast),growth (NCI/ADR-RES ovarian),growth (T-47D breast),growth (BT-549 breast),growth (MDA-MB-435 melanoma),growth (SW-620 colon),growth (MCF7 breast),growth (HCT-116 colon),growth (KM12 colon),growth (HCC-2998 colon)
Cc1c(C)c(N)c(C)c(C)c1N,84.1%,69.5%,98.7%,83.8%,85.1%,75.6%,91.3%,80.7%,115%,114%,96.1%,92.6%,104%,107%,51.8%,46.5%,59.3%,98.4%,–
Cc1ccc(N2CCN(CCC#N)CC2)cc1,105%,99.3%,96.7%,97.3%,92.5%,110%,93.4%,95.5%,106%,135%,98.8%,90.9%,79%,101%,90.3%,73.8%,95.7%,90%,–
O=C/C=C/c1ccco1,98.9%,99.4%,102%,100%,101%,105%,96.1%,106%,110%,107%,109%,107%,104%,106%,104%,96%,90%,97.6%,106%
CCCC(C)SP(=S)(SC(C)CCC)SC(C)CCC (stereo unspecified),110%,110%,105%,107%,112%,110%,108%,109%,98.5%,108%,99.9%,100%,99.8%,97.3%,91.7%,95.1%,101%,97.3%,91.5%
O=Cc1cn(Cc2ccccc2)c2ccccc12,99.8%,93%,61.2%,85.8%,-20.3% (active),55.1%,61.4%,-21.4% (active),68.6%,150%,82.1%,41.4%,95.1%,125%,92.4%,84.8%,68.4%,101%,–
Cc1cc[c-]cc1.Fc1c[c-]c(-c2ccccn2)c(F)c1.N#CCC[PH+](CCC#N)c1ccccc1.[Pt+2],5.29% (active),7.03% (active),14.6%,40.7%,64.9%,42.1%,108%,30.2%,28.5%,40.6%,55.3%,29.1%,55.7%,30.9%,6.78% (active),20.8%,19.1%,74.1%,–
C[C@]12CCC3[C@@H](C[C@@H]4SC(Nc5ccccc5)=N[C@@]45CC(=O)CC[C@]35C)[C@@H]1CCC2=O (stereo partly specified),-5.8% (active),-5.37% (active),-14.8% (active),-5.35% (active),31.2%,31.7%,56.9%,-11.3% (active),-9.98% (active),41%,9.86% (active),-27.4% (active),-19.9% (active),1.11% (active),-17.9% (active),15.4%,-85.5% (active),23.2%,–
CN(C)[C@@H]1C(=O)C(C(N)=O)=C(O)[C@@]2(O)C(=O)C3=C(O)c4c(O)ccc(Cl)c4[C@@](C)(O)[C@H]3C[C@@H]12,99.5% and 121%,87.9% and 82.8%,87% and 91.1%,98.7% and 91.7%,92.1% and 94.8%,98.3% and 98.6%,90.3% and 95.8%,78.7% and 87.2%,112% and 102%,94.7% and 91.7%,104% and 109%,91.5% and 97.7%,87.6%,99.6% and 103%,101% and 97.7%,94.8% and 86.8%,81.4% and 102%,94.7% and 102%,92.2% and 125%
C[N+]1(C)CCCC1c1cccnc1 (stereo unspecified),102%,97.8%,99.4%,104%,109%,107%,108%,115%,108%,89.2%,111%,96.5%,85.3%,108%,100%,90.9%,92.5%,103%,–
Cc1cc(N(CCCl)CCCl)ccc1C=Nc1ccc(-c2csc(-c3ccccc3)n2)cc1,22.5%,31.4%,77.3%,91.3%,120%,89.6%,71.6%,93.2%,89.7%,107%,82.4%,57.8%,67.2%,95.2%,83.1%,48%,89.8%,89.5%,–
CCCCn1c(=O)c(C(=O)NCc2ccccc2Cl)c(O)c2ccccc21,58.4%,60.4%,40.1%,81.1%,109%,82.4%,80.8%,74.9%,78.9%,101%,56.2%,85.6%,47.9%,98.5%,78.8%,64.4%,21.4%,83.8%,–
O=C1C=C(N2CC2)c2ccccc2C1=O,5.2% (active),0.0144% (active),40.5%,73.2%,123%,96.1%,76%,70.7%,83.3%,107%,62.7%,75.5%,71.5%,-78.8% (active),68.4%,41.5%,63.4%,81.9%,94%
CNC(=O)O/N=C(\SC)C(=O)N(C)C,86.5%,72.2%,86%,97.7%,101%,119%,102%,110%,107%,96.4%,96.4%,97.1%,101%,116%,106%,103%,105%,102%,–
COc1cc(C2C3=C(CCCC3=O)N(CCO)c3cc4c(cc32)CCC4)cc(OC)c1OC (stereo unspecified),93.5%,117%,76.2%,83.5%,96.1%,75.5%,114%,98.4%,93.5%,99.9%,87.8%,38.2%,109%,100%,103%,23%,68.6%,90.5%,78.9%
CCCn1cc2c3c(cccc31)[C@H]1C[C@@H](C)CN(C)[C@@H]1C2,77.6%,71.4%,48.4%,89.1%,84.4%,80.6%,87.9%,35.1%,84.4%,83.6%,78.8%,72.6%,89%,112%,90.1%,85%,53%,97.6%,95.7%
